TDP1 inh: inhibitors of human tyrosyl-DNA phosphodiesterase TDP1 | Q9NUW8 | recombinant TDP1, AlphaScreen DNA substrate cleavage | Potency, µM (titrated, usually from 130 µM), without a hit: top-dose activity change, negative = inhibition, usual class: inhibitors | hit rate 0.28% among 350,000 | AID 485290; also: potency is read from the fitted curve at half-maximal effect; nearly all actives have a fitted effect of over 40% in size
Target sequence (Q9NUW8 whole entry, looked up): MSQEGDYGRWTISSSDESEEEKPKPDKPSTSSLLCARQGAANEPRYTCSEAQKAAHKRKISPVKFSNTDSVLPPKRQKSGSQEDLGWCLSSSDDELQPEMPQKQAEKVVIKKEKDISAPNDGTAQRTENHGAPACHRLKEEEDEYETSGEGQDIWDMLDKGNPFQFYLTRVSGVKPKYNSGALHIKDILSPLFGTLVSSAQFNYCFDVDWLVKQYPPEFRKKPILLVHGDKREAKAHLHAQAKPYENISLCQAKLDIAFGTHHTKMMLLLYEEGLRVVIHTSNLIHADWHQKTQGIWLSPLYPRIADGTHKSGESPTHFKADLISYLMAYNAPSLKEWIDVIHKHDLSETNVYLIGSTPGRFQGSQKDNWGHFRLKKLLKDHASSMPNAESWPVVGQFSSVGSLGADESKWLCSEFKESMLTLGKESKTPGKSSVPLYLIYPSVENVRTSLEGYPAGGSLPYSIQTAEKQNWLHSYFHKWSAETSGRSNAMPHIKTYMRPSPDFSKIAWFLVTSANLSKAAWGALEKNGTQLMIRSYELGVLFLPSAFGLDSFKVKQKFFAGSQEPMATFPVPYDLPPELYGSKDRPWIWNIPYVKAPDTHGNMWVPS
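Signal: AlphaScreen proximity between streptavidin donor and anti-FITC acceptor beads on intact substrate. Reaction: Tdp1 1 nM, substrate 15 nM final, 5 min RT after 15 min compound preincubation.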
IL1B secr inh: blocks inflammasome-driven IL-1 beta release; THP-1 LPS/ATP IL-1B secretion, AlphaLISA, 16 h; stronger effect = lower value; activity change, % at 57.5 µM; hit rate 4.7% among 360,000; AID 743279; in the data active = activity change below about -50%; inconclusive = mostly about -30% to -49%
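THP-1 cells pretreated 1 hr with compounds (up to 57.5 uM final), then stimulated with LPS (250 ng/mL final) plus ATP (1.25 mM final); secreted IL-1B measured by AlphaLISA after 16 hr, decreased signal indicating inhibition.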
ELG1 DNA repair: blocks ELG1-dependent DNA repair in HEK293T cells; HEK293T ELG1-luciferase reporter, luminescence, 16 h; DNA damage induced by 5-fluorouridine; Potency, µM (top dose mostly 46.1 µM), for the others: at the highest dose activity change, negative = inhibition, most hits filed as inhibitors; hit rate 2.3% among 330,000; also: potency is read from the fitted curve at half-maximal effect; nearly all actives have a fitted effect of over 55% in size
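Reporter activity after DNA damage by 5-fluorouridine is monitored. Compound-treated cells incubate 16 hr at 37 °C, then ONE-Glo is added for 30 min before luminescence reading.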
TDP1 cell CPT: growth inhibition of DT40 Tdp1-/-;hTDP1 cells with camptothecin (screen for TDP1 inhibitors) | chicken DT40 Tdp1-/-;hTDP1 cells + 20 nM CPT, ATP luminescence, 48 h | Potency, µM (top dose mostly 46.2 µM), without a hit: top-dose activity change, negative = growth inhibition, most hits filed as inhibitors | hit rate 12% among 420,000 | AID 686979; also: potency is read from the fitted curve at half-maximal effect; nearly all actives have a fitted effect of over 55% in size
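Chicken DT40 Tdp1-/- cells stably complemented with human TDP1 were seeded at 400 cells/well in medium containing 20 nM camptothecin, exposed to pin-transferred compounds, and grown at 37 °C for at least 48 hr. Viability was read as ATP luminescence.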
Giardia killer: kills Giardia lamblia. activity change, % at 7.66 µM, hits read low. hit rate 0.15% among 340,000. AID 540267. Giardia lamblia trophozoite viability; in the data active = activity change below about -80%; inconclusive = between about -30% and that limit;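 also: parasites exposed to compound for two days anaerobically before the ATP read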
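Killing of trophozoites was scored by loss of ATP luminescence after a 48 hrs anaerobic exposure to compounds at 37 deg C, using 100 cells per well.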
DT40 TDP1 no CPT: qHTS for Inhibitors of human tyrosyl-DNA phosphodiesterase 1 (TDP1): qHTS in cells in absence of CPT. DT40 Tdp1-/- hTDP1 cells, no CPT, ATP luminescence, 48 h. Potency, µM (titrated, usually from 46.2 µM), for inactives: at the highest dose activity change, negative = growth inhibition, most hits filed as inhibitors. hit rate 15% among 420,000. AID 686978, 2013; also: potency is read from the fitted curve at half-maximal effect; nearly all actives have a fitted effect of over 55% in size
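Chicken DT40 Tdp1-/- cells stably complemented with human TDP1 were seeded at 400 cells/well with DMSO in place of 20 nM camptothecin. After compound pinning, cells grew at least 48 hr at 37 °C; viability read by CellTiter-Glo luminescence.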
The depositor's hits bear a star; [ ] = dose if it differs, or a comment. Most compounds without a hit are left out; they make up all but 19% or so of the library. Unless noted, calls follow the shape of the dose curve; as a rule, active = well fitted curve in the direction sought with a large enough effect; inconclusive = small, poorly fitted or top-dose-only effect, or another doubt; inactive = no such curve, though single readings can be large; an effect the other way counts as inactive or inconclusive. % is scaled to controls: 0 for no effect and ±100 for the full control effect.

How did Cc1nc(N2N=C(c3ccc(Cl)cc3)CC2c2ccco2)sc1C(=O)N(C)C (stereo not given) do in these assays?
TDP1 inh: -2%; IL1B secr inh: inconclusive; ELG1 DNA repair: inconclusive; TDP1 cell CPT: 21µM*; Giardia killer: -9; DT40 TDP1 no CPT: 16µM*

What do the screens show for `CC12CCC(=O)N1C(C(=O)Nc1nc3ccccc3s1)CS2` (stereo not given)?
TDP1 inh: -1%; IL1B secr inh: 1; ELG1 DNA repair: inconclusive; TDP1 cell CPT: -2%; Giardia killer: -5; DT40 TDP1 no CPT: -2%

How did CCOc1cc(N2CCOCC2)c(OCC)cc1NC(=O)c1cccc(S(=O)(=O)N2CC(C)OC(C)C2)c1 (stereo not given) do in these assays?
IL1B secr inh: -5; TDP1 cell CPT: -30%; DT40 TDP1 no CPT: inconclusive

What do the screens show for `CC(=O)O[C@@H]1C[C@H]2C(C)=C[C@H]3OC(=O)[C@@H](C)[C@H]3C[C@H]2[C@]1(C)O`?
TDP1 inh: 4%; IL1B secr inh: 17; ELG1 DNA repair: -1%; TDP1 cell CPT: 20%; Giardia killer: -19; DT40 TDP1 no CPT: 3%

Results for CCOC(=O)CCCCN(Cc1ccccc1F)S(=O)(=O)c1ccc(F)c(C(=O)Nc2cc(Cl)cc(Cl)c2)c1 ?
TDP1 inh: -5%; TDP1 cell CPT: inconclusive; DT40 TDP1 no CPT: inconclusive

Results for COCCC1CCCCN1C(=O)c1cc(COc2ccc(-n3cncn3)cc2)on1 (stereo not given) ?
TDP1 inh: 2%; IL1B secr inh: -15; ELG1 DNA repair: inconclusive; TDP1 cell CPT: 5.2µM*; Giardia killer: -12; DT40 TDP1 no CPT: 2.1µM*

Results for O=C(Nc1ccc2oc(-c3cccnc3)nc2c1)c1ccc(Br)cc1 ?
TDP1 cell CPT: -20%; DT40 TDP1 no CPT: -19%

How did CCCCCCOc1ccc(/C=C/C(=O)Nc2sc3c(c2C(=O)OC)CCC3)cc1OC do in these assays?
TDP1 inh: -7%[12.3 µM]; TDP1 cell CPT: 7.3µM*; DT40 TDP1 no CPT: 4.1µM*

Results for COc1ccc(-c2csc(N(CCCN(C)C)C(=O)c3ccc(C)cc3)n2)cc1 ?
IL1B secr inh: -79*; ELG1 DNA repair: -19%; TDP1 cell CPT: inconclusive; Giardia killer: 11; DT40 TDP1 no CPT: 16µM*

How did CC(=O)[C@@]1(O)C(C)CC2C3C=C(C)C4=Cc5c(cnn5-c5ccccc5)C[C@]4(C)C3C(O)C[C@@]21C (stereo not given in full) do in these assays?
TDP1 inh: 6%; IL1B secr inh: -91*; ELG1 DNA repair: inconclusive; TDP1 cell CPT: 4.6µM*; Giardia killer: 17; DT40 TDP1 no CPT: 5.2µM*

Results for Cc1cc(C(=O)NNc2ccc(Cl)cc2)no1 ?
TDP1 inh: 9%; IL1B secr inh: 4; ELG1 DNA repair: inconclusive; TDP1 cell CPT: 10%; Giardia killer: 9; DT40 TDP1 no CPT: inconclusive

Results for COc1ccccc1C(=O)NCCC(=O)NCc1cccs1 ?
IL1B secr inh: -7; ELG1 DNA repair: 11%; TDP1 cell CPT: 16%; Giardia killer: -24; DT40 TDP1 no CPT: -7%

How did O=C(Nc1ccc(Cl)cc1)N1CCN(c2ccc3nnc(-c4ccc(F)cc4)n3n2)CC1 do in these assays?
TDP1 inh: 5%; IL1B secr inh: 0; ELG1 DNA repair: 4.6µM*; TDP1 cell CPT: inconclusive; Giardia killer: -5; DT40 TDP1 no CPT: 21µM*

Bioassay records from PubChem.
